Assay [1] can be described thus: qHTS assay for measurement of the activity of small molecule inhibitors on Zika virus induced Caspase-3 activity in human iPSC derived neural progenitor cells (hNPCs) (AID 1224857). Further: % of control where 0% means no effect; nearly all actives have a fitted effect of over 65% in size. The essentials: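 Cells were plated at 350 per well and grown 16 to 20 hours. Compound pretreatment lasted one hour, after which ZIKV (2 FFU/cell) was added for 6 hours. Percent inhibition was normalized between uninfected and infected controls.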

The nature of assay [2]: qHTS assay for measurement of the activity of small molecule inhibitors on Zika virus induced Caspase-3 activity in human astrocytoma cells (AID 1224859).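 Further: plate controls were ZIKV-infected untreated cells for no effect and uninfected cells for full effect.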 Put shortly:
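Percent inhibition of virus-induced caspase-3/7 signal is calculated against uninfected and ZIKV-infected control cells. Cells are SNB-19, infected at 2 FFU/cell for 6 h after 1 h compound exposure.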
A general note: Quantitative high-throughput screening tests each substance at several concentrations.

Assay [3] can be described thus: qHTS assay to identify small molecule inhibitors of chordoma cells - UCH-1 (AID 1259355). Further: nearly all actives have a fitted effect of over 55% in size. Further: potency means the concentration at half of the fitted maximal effect. Put shortly: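 A 48hr growth-inhibition format: each drug tested at 15 concentrations together with added auranofin, camptothecin, doxorubicin, rubitecan and topotecan, with cell viability quantified as CellTiter-Glo luminescence.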
A short description of assay [4]: qHTS assay to identify small molecule inhibitors of chordoma cells - UCH-2 (AID 1259356). Further: on the % scale 0 is the no-effect control and ±100 the full control effect.
Assay [5] is described as follows: High-throughput drug toxicity screening in the BPDCN cell line Gen2.2 (AID 1224824; call rule not given here;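 further: cells exposed to compounds for 48 h before reading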). The conditions noted are these: Gen2.2 BPDCN cells; at 45.8 µM (top of the series). Put shortly:
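Gen2.2 cells, 500 per well in phenol red-free RPMI with 10% FBS, exposed to compounds 48 h at 37 C, 5% CO2; viability by CellTiter-Glo luminescence. Percent activity scaled to DMSO (100%) and 9.2 uM bortezomib final (0%).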

Assay [6] is described as follows: High-throughput drug toxicity screening in the BPDCN cell line Cal-1 (AID 1224825; call rule not given here). The note with it: Cal-1 BPDCN cell viability, qHTS; at 45.8 µM (top of the series). Put shortly: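 Viability of the BPDCN line Cal-1 is measured as ATP-based luminescence (CellTiter-Glo) following 48 h incubation with compounds. Percent activity uses DMSO-treated wells as 100% and 9.2 uM bortezomib as 0%.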

A short description of assay [7]: qHTS Screen of the MIPE 4.0 Collection Against Ewings Sarcoma (TC71) (AID 1259253). Further: nearly all actives have a fitted effect of over 40% in size. Further: potency means the concentration at half of the fitted maximal effect. Put shortly:
(§1)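 Compound titrations go onto adherent log-phase cells 4 h after seeding, incubate 48 h at 37C, then CellTiter-Glo luminescence reports viability relative to DMSO and cell-free controls.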

Assay [8] in a line: Identifying Small Molecule Inhibitors of Pancreatic Cancer Stem Cells (SN12C, Adherent) (AID 1259358).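 Further: cell survival measured after 48 h of compound exposure.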 The essentials: (§2)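 Viability is scored by CellTiter-Glo luminescence 48 h after dosing, expressed as percent activity against vehicle and no-cell references. Spheroid formats rely on cells cultured 14 days in stem cell media beforehand.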
Assay [9] is described as follows: Identifying Small Molecule Inhibitors of Pancreatic Cancer Stem Cells (Panc1, Spheroid) (AID 1259359).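 Further: compound exposure lasted 48 h before reading.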 The essentials: as §2
Assay [10] is described as follows: Identifying Small Molecule Inhibitors of Pancreatic Cancer Stem Cells (A278, Adherent) (AID 1259361).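 Further: viability read after 48 h compound exposure; 100% = DMSO-treated cells and 0% = cell-free media-only wells; nearly all actives have a fitted effect of over 35% in size.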 The essentials:
as §2

Assay [11] is described as follows: qHTS Screen of the MIPE 4.0 Collection Against Ewings Sarcoma (EW8) (AID 1259255). Further: nearly all actives have a fitted effect of over 35% in size. Further: potency means the concentration at half of the fitted maximal effect.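 On viability: 100% = DMSO-treated cells and 0% = medium-only wells without cells.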 Put shortly: as §1
A short description of assay [12]: qHTS Screen of the MIPE 4.0 Collection Against Ewings Sarcoma (TC32) (AID 1259256). Further: nearly all actives have a fitted effect of over 45% in size. Further: potency means the concentration at half of the fitted maximal effect. Put shortly:
as §1

Assay [13] is described as follows: Immunotoxin (HA22) sensitization/mitigation study. Vehicle arm (PBS) (AID 1159510; call rule not given here; further: potency means the concentration at half of the fitted maximal effect).
Assay [14] is described as follows: Immunotoxin (SS1P) sensitization/mitigation study. Vehicle arm (DMEM) (AID 1159513; call rule not given here).
Assay [15] in a line: Identifying Small Molecule Inhibitors of Pancreatic Cancer Stem Cells (SN12C, Spheroid) (AID 1259360). The note with it: Potency: SN12C spheroid viability. Put shortly:
(§3)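 Spheroids grown 14 days in stem cell media on hydrogel-coated nonadherent plates; 2D lines seeded directly. Compounds added after 4 h attachment, 48 h at 37C, 5% CO2; CellTiter-Glo luminescence normalized to DMSO (no inhibition) and no-cell wells (full inhibition).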

A short description of assay [16]: qHTS Screen of the MIPE 4.0 Collection Against Ewings Sarcoma (RDES) (AID 1259252).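 Further: 100% = DMSO-treated cells and 0% = medium-only wells without cells; nearly all actives have a fitted effect of over 35% in size.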 Put shortly: as §1
Assay [17] can be described thus: Identifying Small Molecule Inhibitors of Pancreatic Cancer Stem Cells (A2780, Spheroid) (AID 1259357).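 Further: spheroids pre-formed over 14 days in stem cell medium on hydrogel; compound exposure lasted 48 h before the ATP luminescence read.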 The conditions noted are these: Potency: A2780 spheroid viability. Put shortly: as §3

The record followed here is PubChem BioAssay (NCATS).

Records with an inconclusive call do not appear. Activity calls are given as the source filed them. Unless noted, the call rests on the fitted dose curve; in most records, active means well fitted curve in the direction sought with a large enough effect; inconclusive means small, poorly fitted or top-dose-only effect, or another doubt; inactive means no such curve, though single readings can be large; an effect the other way counts as inactive or inconclusive.

As to `CC[C@@H](CO)NC(=O)[C@@H]1C=C2c3cccc4[nH]cc(c34)C[C@H]2N(C)C1`, the Potency entry in [1], in [3] and in assay [4] was “inactive” throughout. For the same compound, the outcome in assay [2] was inactive.
Take `Cc1cc(SCc2sc(-c3ccc(C(F)(F)F)c(F)c3)nc2C)ccc1OCC(=O)O`: the cell viability, % of control (lower = more cytotoxic) in assay [5] is 144%. In addition, the viability (% of control) in assay [6] was found to be 109%. Moreover, in assay [7], the Potency was 23.5 µM (active). For the same compound, the Potency result in [8] was “inactive”. For the same compound, the result in assay [9] was inactive. In [10], the IC50 (viability decrease) entry is “inactive”.
Take `CC(C)=CC1C(C(=O)OCc2cccc(Oc3ccccc3)c2)C1(C)C` (stereo not given): the Potency result in assay [1], in [3] and in assay [4] was “inactive” in each case. Also, in assay [2], the outcome was inactive.
Regarding `Fc1ccc(C(OCCN2CCN(CCCc3ccccc3)CC2)c2ccc(F)cc2)cc1`, the cell viability, % of control (lower = more cytotoxic) in [5] amounted to 57.3%. In addition, in assay [6], the viability (% of control) came to 3.89%. In addition, the Potency entry in assay [1] was “inactive”. In addition, the result in assay [2] was inactive. The Potency in assay [7] was 18.7 µM (active); in [11] it was 20.9 µM (active); in assay [12], 26.4 µM (active); in assay [3], 31.6 µM (active).
On to `CCOP(=S)(OCC)Oc1cc(C)nc(C(C)C)n1`, for which the Potency result in assay [1], in [3] and in assay [4] was “inactive” each time. For the same compound, in assay [2], the result was inactive.
For `CCCCC/C=C\C/C=C\C/C=C\C/C=C\CCCC(=O)NC1CC1`, the Potency result in [13], in [14], in assay [8] and in assay [15] was “inactive” in each case.
In the case of `Cn1cc(C2=C(c3cn(C4CCN(Cc5ccccn5)CC4)c4ccccc34)C(=O)NC2=O)c2ccccc21`, the Potency is 4.18 µM (active) in [13], 6.62 µM (active) in assay [7], 10.5 µM (active) in [11] and 8.33 µM (active) in [12]. Besides, the cell viability, % of control (lower = more cytotoxic) in assay [5] was found to be 265%. In assay [6], the viability (% of control) was determined as 14.5%. For the same compound, the Potency result in assay [1], in [8] and in [15] was “inactive” each time. Also, the compound was called inactive in [2].
Consider `COc1ccc(C(=O)c2c(C)n(CCN3CCOCC3)c3ccccc23)cc1`, for which, in assay [13], the Potency is 20.9 µM (active). In assay [5], the cell viability, % of control (lower = more cytotoxic) stood at 100%. For the same compound, the viability (% of control) in assay [6] came out at 101%. The Potency entry in assay [1], in assay [16], in [7], in assay [11], in [12] and in assay [3] was “inactive” throughout. Besides, the Potency result in [4], in assay [17] and in assay [8] was “inactive” in each case. Also, in [2], the result was inactive.
Consider `COC[C@@H](NC(C)=O)C(=O)NCc1ccccc1`, for which the cell viability, % of control (lower = more cytotoxic) in assay [5] is 142%. Also, in assay [6], the viability (% of control) was 115%. For the same compound, the compound was called inactive in assay [2]. Further, the Potency result in assay [16], in [7], in [11] and in assay [12] was “inactive” each time.
